# Several values for one entry are separate records, joined by “and”; a condition that tells them apart may be missing. Identical values can stand only once. The panel holds about 83,000 compounds, 20% with a hit somewhere; the sample as a whole holds those more often.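 Percent growth is the endpoint: 0 to 100 indicates growth inhibition (40 means 60% inhibition), 0 means no net growth, and negative values indicate cell death.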 A number with no mark means an inactive call. Activity calls are given as the source filed them. Rule for the calls: active = growth percent below 10; inactive = the rest.
# Experiments:
# Assay in all cases: NCI-60 one-dose screen, 48 h (100 = growth as untreated, 0 = no growth, -100 = all killed)
# Settings in all cases: 10 µM unless noted
# T-47D breast = test system: T-47D breast
# BT-549 breast = test system: BT-549 breast
# MDA-MB-435 melanoma = test system: MDA-MB-435 melanoma
# MCF7 breast = test system: MCF7 breast
# HCT-116 colon = test system: HCT-116 colon
# HCC-2998 colon = test system: HCC-2998 colon
# KM12 colon = test system: KM12 colon
# SW-620 colon = test system: SW-620 colon
SMILES,growth (T-47D breast),growth (BT-549 breast),growth (MDA-MB-435 melanoma),growth (MCF7 breast),growth (HCT-116 colon),growth (HCC-2998 colon),growth (KM12 colon),growth (SW-620 colon)
CCCCCCCCCCCC[n+]1ccc2ccccc2c1,5.61% (active),-73.4% (active),-69.6% (active),-10.3% (active),-74.7% (active),-84.7% (active),-89.2% (active),–
O=[N+]([O-])c1ccc(N2CCN(Cc3ccccc3)CC2)c2c1no[n+]2[O-],57.5%,-25.5% (active),-28.9% (active),7.84% (active),-86% (active),-14.4% (active),-52.2% (active),–
O=C1/C(=C\c2ccc([N+](=O)[O-])cc2)CS(=O)(=O)C/C1=C/c1ccc([N+](=O)[O-])cc1,-56% (active),-82.2% (active),-75% (active),-58.5% (active),-100% (active),–,-89.4% (active),–
Cc1cc(N/N=C/c2ccccn2)nc2ccccc12,24.1%,–,29.6%,14%,17.6%,24.7%,24.5%,18.5%
CCC1CCCCN1C(=S)N/N=C(\C)c1ccccn1 (stereo not given),4.58% (active),30.8%,3.24% (active),13%,5.51% (active),17.9%,4.56% (active),–
O=C(/C=C/C(Cl)(Cl)Cl)Nc1ccc(Cl)cc1,94.6%,102%,105%,99.8%,104%,108%,132%,–
OC(c1cc(-c2ccc(C(F)(F)F)cc2)nc(C(F)(F)F)c1)C1CCCCN1 (stereo not given),-69.2% (active) and -89.5% (active) and -17.2% (active),52.1% and 93.5% and 85.3%,-63% (active) and -91.8% (active) and 6.26% (active),–,-82% (active) and -96.2% (active) and 3.87% (active),-66.8% (active) and -95% (active) and -74.6% (active),-80.1% (active) and -85.2% (active) and -62.3% (active),–
CC1=CC(=O)C=CC1(C)C(Cl)(Cl)Cl (stereo not given),89.8%,103%,105%,92.6%,89.9%,98.6%,108%,–
CCCCCCCCCCCCN1C(C)=CS/C1=C\C=C\c1scc(C)[n+]1CCCCCCCCCCCC,13.8%,23.7%,13.6%,7.9% (active),17.7%,28.4%,14.8%,–
Cc1ccccc1N=C(N)Nc1ccccc1C (tested in a mixture with another compound),76.6%,96.1%,89.5%,94.2%,83.4%,97.8%,64.6%,–
CC[n+]1ccc(Nc2ccc(NC(=O)c3ccc(Nc4cc[n+](CC)c5ccc([N+](=O)[O-])cc45)cc3)cc2)cc1,46.3%,92.6%,74.4%,–,65.4%,104%,65.5%,–
Cc1cc(Br)c2nsnc2c1[N+](=O)[O-],25.1%,45%,21.1%,–,26.3%,–,9.82% (active),–
Oc1ccc2c(c1)CCc1ccccc1-2,86.3%,106%,96.6%,–,97.7%,102%,113%,–
O=C(c1ccccc1)C(O)C(Br)(CBr)c1ccccc1 (stereo not given),98.6%,68.4%,67.4%,–,57.2%,87.1%,80.5%,–
NNc1ccc(Cl)cc1Cl,52%,88.7%,96.6%,74.8%,87.1%,93.9%,51.3%,–
N#CC(I)CS(=O)(=O)c1ccccc1 (stereo not given),44.6%,–,109%,91.5%,-10.5% (active),107%,96.1%,26.3%
O=[N+]([O-])C=C(c1ccccc1)c1ccccc1,66.2%,76.6%,23.7%,84.8%,64%,87.3%,66.4%,–
CCc1oc2ccccc2c1C(=O)c1cc(Br)c(O)c(Br)c1,62.1%,–,-11.1% (active),69.2%,73.5%,85.9%,77.5%,61.4%
Clc1ccc(-n2ncc3c(NCCCN4CCOCC4)ncnc32)cc1,85.3%,101%,98.9%,89.9%,94.9%,105%,103%,–
C1=C(c2ccccc2)c2ccccc2C1,92.7%,99.1%,93.1%,109%,95.8%,91%,96.3%,–
O=C(c1ccccc1)c1cc2ccccc2oc1=O,85.5%,89.8%,109%,108%,–,118%,92.3%,–
O=C(Nc1ccc(Cl)c(Cl)c1)Nc1ccccc1O,50.7%,105%,76.2%,51.9%,60.7%,80.4%,96.5%,–
OC(c1cc2ccc(C(F)(F)F)cc2c2cc(C(F)(F)F)ccc12)C1CCCCN1 (stereo not given),-90.5% (active),–,-100% (active),-90.8% (active),-86.5% (active),-86.7% (active),-97.3% (active),-100% (active)
CCCCC(C=O)(C=C=C(C)C)CC (stereo not given),111%,–,99.1%,90.9%,106%,109%,109%,106%
Oc1c(Cl)cc(Cl)cc1C(c1cc(Cl)cc(Cl)c1O)C(Cl)(Cl)Cl,1.95% (active),7.91% (active),–,4.85% (active),0.34% (active),–,-0.332% (active),9.94% (active)

SMILES,growth (T-47D breast),growth (BT-549 breast),growth (MDA-MB-435 melanoma),growth (MCF7 breast),growth (HCT-116 colon),growth (HCC-2998 colon),growth (KM12 colon),growth (SW-620 colon)
COc1cc(/C=C2\SC(=S)N(/C=C/c3nc4ccccc4[nH]c3=O)C2=O)cc(OC)c1OC,52.6%,–,81.9%,82.1%,78.8%,87.5%,90.4%,91.2%
Cc1cc(=O)oc2cc(O)cc(O)c12,90.5%,–,94.7%,98%,90.5%,111%,111%,92%
CCC1C[N+]2=C(c3cc(OC)c(OC)cc3CC2)c2c1cc1n2CCc2cc(OC)c(OC)cc2-1 (stereo not given),6.69% (active),–,5.51% (active),9.71% (active),40.4%,34%,7.73% (active),48.8%
CC(C)(C)c1ccc(CCO)cc1,106%,86.1%,89%,101%,99.7%,95.2%,115%,–
COc1ccc(C(OCC2OC(n3ccc(NC(=O)c4ccccc4)nc3=O)C(O)C2O)(c2ccccc2)c2ccccc2)cc1 (stereo not given),40.2%,44.3%,31.1%,13.3%,3.43% (active),75.8%,19.2%,–
CCCCCCCCCCCCCCCCCC[S+](C)CC (stereo not given),16.6%,45.1%,–,36.3%,27.8%,50.2%,-31.7% (active),28.1%
CC(C)N=C(N)/N=C(\N)Nc1ccc2ccc3ccccc3c2c1,-67.8% (active),-55.3% (active),-93.7% (active),-90.5% (active),3.26% (active),-90.9% (active),-82.2% (active),–
CN1CCC(c2ccccc2)(c2ccccc2)C(=O)C1,13.7%,115%,98.9%,27.7%,64.8%,82.1%,92.2%,–
C[n+]1ccccc1C[n+]1ccccc1,105%,–,115%,92.3%,–,110%,103%,118%
O=C1C=CC(=O)c2c(O)c(CO)c(CO)c(O)c21,96.3%,–,83.5%,96.9%,74.7%,108%,115%,109%
CCCCCCCCCCCC[n+]1ccccc1 (tested in a mixture with another compound),14.4%,–,-74% (active),–,-9.07% (active),-47.7% (active),-95.7% (active),0.841% (active)
CCCCCCCCCCCC[N+]1(CCCCCCCCCCCC)CCCC(C)C1 (stereo not given),-78.6% (active),–,-58.7% (active),-88.9% (active),-97.2% (active),-96.6% (active),-96.3% (active),–
COc1cc([C@@H]2c3cc4c(cc3[C@H](OC3OC5COC(c6ccccc6)OC5C(O)C3O)[C@H]3COC(=O)[C@H]23)OCO4)cc(OC)c1OC (stereo not given in full),107%,–,22.7%,10.5%,12.3%,-5.24% (active),42.9%,43.9%
O=C(C[P+](c1ccccc1)(c1ccccc1)c1ccccc1)c1ccccc1,89.9%,–,98.5%,90.6%,–,93.9%,101%,97.3%
CCSc1nc2ccccc2o1,106%,–,111%,99.5%,111%,117%,108%,106%
CCOC(=O)C1(C)CCCC1N (stereo not given),105%,–,103%,–,111%,115%,98.5%,106%
COc1ccc2c(c1)c(CC(=O)O)c(C)n2C(=O)c1ccc(Cl)cc1,107%,–,96.8%,83.7%,–,108%,99.2%,98.8%
C/C(=N/NC(N)=S)c1ccc(C)cc1,22%,–,96.1%,25.6%,8.6% (active),110%,104%,75.3%
CCC(=O)c1cc([N+](=O)[O-])c(Br)s1,-46.2% (active),–,96.9%,62.6%,–,92.7%,93.8%,35.4%
Oc1ccc2ccccc2c1N=Nc1nccs1,15.5%,–,35.3%,17.1%,-20.8% (active),-5.47% (active),25%,24.7%
CCOC(=O)c1[nH]c(C#N)c(C(=O)OCC)c1C,96.6%,–,94.4%,103%,103%,103%,107%,–
O=C(c1ccccc1)C(Br)C(Br)c1ccccc1 (stereo not given),31%,–,74.6%,–,-95.7% (active),93.3%,55.1%,-76.9% (active)
CCCCCCCCCCCCCCCc1ccc(C(=O)C[n+]2ccccc2)cc1,-25.1% (active),–,-78.1% (active),-88.6% (active),-97.7% (active),-83.4% (active),-97.7% (active),–
O=C1C(=O)c2cc([N+](=O)[O-])ccc2-c2ccccc21,-35.6% (active),–,-79.3% (active),-55.3% (active),-92.5% (active),65.9%,-81.7% (active),-81.1% (active)
O=[N+]([O-])c1ccc2c(c1)Cc1ccccc1-2,94%,–,99.4%,–,91.3%,98.3%,98.3%,95.8%

# — PubChem BioAssay (NCI)
